Source: PubChem BioAssay
AMA1 RON2 block = qHTS for Inhibitors of AMA1-RON; Towards Development of Antimalarial Drug Lead: Primary Screen. AlphaScreen AMA1-biotinylated RON2 peptide binding. actives 0.2% (n = 360,000). AID 720542, 2013. Plasmodium falciparum AMA1 (3D7) - RON2 peptide interaction. Potency, µM (series often up to 58.2 µM), for the others: at the highest dose activity change, negative = inhibition, usual class: inhibitors;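 note: 0% = vehicle wells and -100% = peptide control; nearly all actives have a fitted effect of over 45% in size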
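AMA1 (3D7) with his tag at 25 nM final met compounds first, then biotinylated RON2 peptide at 25 nM; detection used donor plus acceptor beads, 10 µg/mL apiece, read by AlphaScreen after 30 min at room temperature.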
Pf growth 48h = Primary qHTS for delayed death inhibitors of the malarial parasite plastid, 48 hour incubation; P. falciparum luciferase growth in erythrocytes, 48 h; Potency, µM (series often up to 28.7 µM), inactives show top-dose activity change, negative = inhibition, actives largely listed as inhibitors; actives 5.9% (n = 310,000); AID 504832, 2011; note: % is set by controls: 0 for no effect and ±100 for the full control effect
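Firefly luciferase activity from engineered P. falciparum reports growth; inhibitors lower the luminescent signal. Cultures contained 2% hematocrit erythrocytes at 0.1% final parasitemia.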
SARS PLpro yeast = qHTS of Yeast-based Assay for SARS-CoV PLP; S. cerevisiae expressing SARS-CoV PLpro, growth rescue; Potency, µM (series often up to 32.9 µM), for the others: at the highest dose activity, positive = growth rescue, usual class: activators; actives 0.19% (n = 330,000); AID 485353, 2010; calls by dose curve; note: 0% is about no effect; nearly all actives have a fitted effect of over 55% in size
Pf growth 96h = Primary qHTS for delayed death inhibitors of the malarial parasite plastid, 96 hour incubation; Potency, µM (series often up to 28.7 µM), without a hit: at the highest dose activity change, negative = inhibition, usual class: inhibitors; AID 504834, 2011; P. falciparum luciferase reporter growth, 96 h; actives 6.9% (n = 320,000); note: % is set by controls: 0 for no effect and ±100 for the full control effect
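Infected RBCs, 2% Hct / 0.05% parasitemia final; luciferase-reporter P. falciparum; cpd 96 h, 37 C, 5% CO2; luciferase detection reagent; luminescence.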
Numbers without * were called inactive; ? = inconclusive; / = no result given; [ ] = dose if it differs, or a comment. In the library only some 9.4% were active in any assay of this set; here they are far more common. Unless noted, calls come from the whole dose curve; as a rule, active = well fitted curve in the direction sought with a large enough effect; inconclusive = small, poorly fitted or top-dose-only effect, or another doubt; inactive = no such curve, though single readings can be large; an effect the other way counts as inactive or inconclusive. Potency is the fitted concentration of half-maximal effect.

SMILES	AMA1 RON2 block	Pf growth 48h	SARS PLpro yeast	Pf growth 96h
O=C(Nc1ccc(F)c(F)c1)c1cccnc1	-7%	/	0%	10µM*
O=C(Cc1ccccc1)N1CCN(C/C=C/c2ccccc2)CC1	-3%	-32%	3%	3.3µM*
Cc1ccc(Sc2ccc(C(=O)NC(C)C)cc2[N+](=O)[O-])cc1	-8%	-8%	-7%	?
CC(=O)Nc1ccc(S(=O)(=O)N2CCC(c3nc4ccccc4[nH]3)CC2)cc1	-11%	8.3µM*	1%	/
COc1ccc(C2c3c(ncn(CCN4CCOCC4)c3=N)Oc3ccc4ccccc4c32)cc1OC (configuration not stated)	-2%	4.1µM*	-7%	0.59µM*
CSc1cccc(NC(=O)C2CCCN(c3ncnc4c3nc3n4CCCCC3)C2)c1 (configuration not stated)	-4%	-26%	-6%	0%
COc1ccccc1-c1ccc(SCc2ccc([N+](=O)[O-])cc2)nn1	-19%	?	-4%	?
CCC(=O)Nc1c(C)c(CC)nc2ccccc12	6%	?	1%	-17%
CCOc1cc(CNc2ccc3cn[nH]c3c2)ccc1OC	-11%	/	-11%	13µM*
Cc1ccc(CNC2=NCCS2)cc1	3%	?	2%	3.3µM*
C=CCc1ccc(O)c(-c2cc(CC=C)ccc2O)c1	16%	?	-4%	3.7µM*
COC(=O)CSc1nnc(-c2ccccc2OC)o1	6%	-7%	-6%	/
Cc1ccc(CNS(=O)(=O)c2c(C)[nH]c(C)c2C(=O)N2CCCCC2)o1	-4%	-8%	3%	13µM*
CCC(C)[C@H](NC(=O)[C@@H]1CSC2c3ccccc3C(=O)N21)C(=O)N1CCCCC1 (some centres not stated)	-5%	?	-4%	?
Cc1ccc(S(=O)(=O)N2CCN(C)CC2)cc1[N+](=O)[O-]	-5%	32%	-16%	214%
COc1ccc(NC(=O)COc2ccccc2F)cc1S(=O)(=O)N1CCCCC1	-13%	-18%	0%	?
COC(=O)c1ccc(OCC2c3cc(OC)c(OC)cc3CCN2C(=O)C2CC2)cc1 (configuration not stated)	-17%	12µM*	3%	?
C=CCn1c(SCc2csc(C)n2)nc2sc3c(c2c1=O)CCC(C)C3 (configuration not stated)	3%	12µM*	-6%	?
CCOc1cc(C(=O)O)cc(Cl)c1OCC#N	?	6%	-1%	7.4µM*
N=c1sccn1CC(=O)N1N=C(c2ccc(Cl)cc2)CC1c1ccco1 (configuration not stated)	-9%	-6%	-3%	-60%
COc1cc(NS(=O)(=O)c2ccc(NC(=S)NC(=O)c3sc4ccccc4c3Cl)cc2)nc(OC)n1	1%	30%	-5%	12µM*
C#CCOCCOCCOCCNc1nc(N2CCN(C(=O)[C@H](Cc3ccc(O)cc3)n3cc([C@@H](N)CC(C)C)nn3)CC2)nc(N2CCN(C(=O)[C@H](Cc3ccc(O)cc3)n3cc([C@@H](N)CC(C)C)nn3)CC2)n1	/	9.3µM*	-1%	?
Cc1cccc(C(=O)O/N=C(\N)c2ccc(Br)cc2)c1	2%	/	-22%	?
C[n+]1cc(-c2ccccc2)n2c1CCCCC2	3%	?	-1%	1.7µM*
CCNCC(=O)N1c2ccccc2CCc2ccc(NC(C)=O)cc21	56%	11%	-14%	11%
Oc1ccc(N=Nc2ccc3c(c2)OCCO3)c2cccnc12	2%	1µM*	-7%	?
COc1ccc(NC(=O)C2CCCN(c3c4c(nc5ncnn35)CCC4)C2)cc1 (configuration not stated)	7%	-20%	15%	12µM*
CSc1nnc(C)c(=O)n1COC(=O)c1cc(Cl)ccc1[N+](=O)[O-]	-3%	5%	-1%	0%
CCc1ccc(-c2csc3[n+]2CCN3C(C)=O)cc1	37%	2.9µM*	-30%	?
CCn1cnc2c1c(=O)n(CC(=O)Nc1cc(C)on1)c(=O)n2Cc1ccccc1	-4%	?	12%	?
